Assay outcomes (PubChem BioAssay)
A selection: hits, their analogues and other compounds. The true share with any hit is near 0.69%.
Abeta yeast res = qHTS for compounds that reverse cellular toxicity of Amyloid beta (A-beta) peptide in yeast: Primary Screen | yeast expressing A-beta42, growth rescue, OD600, 48 h; response scale: 0% DMSO, 100% iron-clioquinol control | Potency, µM (top dose mostly 46.1 µM), most hits filed as activators | 0.063% of 410,000 active; also: nearly all actives have a fitted effect of over 55% in size
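Yeast A-beta toxicity model in growth medium with pinned compounds, 48 h at 30 C; growth read as absorbance at 600 nm. Normalized to FeCl3/clioquinol equimolar mix (positive) and DMSO (negative).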
Glioma ERSR ind = qHTS for Inducers of the Endoplasmic Reticulum Stress Response (ERSR) in Human Glioma: qHTS | U87-MG GRP78 promoter luciferase reporter, 16 h | 0.02% of 420,000 active | Potency, µM, inactives show top-dose activation, most hits filed as activators; also: series mostly up to about 76 µM; % of control where 0% means no effect; nearly all actives have a fitted effect of over 35% in size
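Stably transfected U87-MG glioma cells carrying a GRP78-based luciferase sensor; 16 h compound incubation. Luminescence end-point read 10 min after Bright-Glo addition at room temperature.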
PINK1 expr mod = A Quantitative High throughput Screen to Identify Chemical Modulators of PINK1 Expression; PINK1 immunofluorescence, high-content cytometry, 24 h; 0.2% of 410,000 active; Potency, µM (doses to about 76.6 µM), for the others: at the top dose activation (PINK1 increase), hits mostly activators; AID 624263, 2012; active = well fitted activation curve with a large enough effect; inconclusive = small, poorly fitted or top-dose-only effect; cell line not stated here; also: % of control where 0% means no effect; nearly all actives have a fitted effect of over 65% in size
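Cells are seeded, rested 12 hours, then given compound at five concentrations or DMSO for 24 hours. After fixation, blocking and antibody staining, PINK1 amount and mitochondrial localization are scored; CCCP serves as control.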
Vif-A3F inh = qHTS for Inhibitors of Vif-A3F Interactions: qHTS. HeLa A3F-eYFP + Vif (tagged APOBEC3F with the HIV-1 protein that degrades it), YFP fluorescence increase. Potency, µM (titrated, usually from 46.1 µM), for inactives: at the top dose activity, negative = active. 0.2% of 390,000 active. AID 602313, 2012; also: % of control where 0% means no effect; nearly all actives have a fitted effect of over 65% in size
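HeLa cells stably expressing Vif plus C-terminally eYFP-tagged A3F were seeded, incubated overnight at 37 deg C, dosed with compound, incubated overnight again at 37 deg C. Yellow fluorescence (Ex 488/Em 500-530) reported blocked Vif-mediated A3F-eYFP degradation.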
Vif-APOBEC3G blk = qHTS for Inhibitors of Vif-A3G Interactions: qHTS; DNA dC->dU-editing enzyme APOBEC-3G (Homo sapiens), Q9HC16; HeLa A3G-eYFP + Vif (tagged APOBEC3G with the HIV-1 protein that degrades it), YFP fluorescence, overnight; Potency, µM (highest dose often 46.1 µM), inactives show at the top dose activity, negative = active, usual class: inhibitors; 0.076% of 410,000 active; also: % is scaled to controls: 0 for no effect and ±100 for the full control effect; nearly all actives have a fitted effect of over 60% in size
Target sequence (Q9HC16 whole entry, looked up): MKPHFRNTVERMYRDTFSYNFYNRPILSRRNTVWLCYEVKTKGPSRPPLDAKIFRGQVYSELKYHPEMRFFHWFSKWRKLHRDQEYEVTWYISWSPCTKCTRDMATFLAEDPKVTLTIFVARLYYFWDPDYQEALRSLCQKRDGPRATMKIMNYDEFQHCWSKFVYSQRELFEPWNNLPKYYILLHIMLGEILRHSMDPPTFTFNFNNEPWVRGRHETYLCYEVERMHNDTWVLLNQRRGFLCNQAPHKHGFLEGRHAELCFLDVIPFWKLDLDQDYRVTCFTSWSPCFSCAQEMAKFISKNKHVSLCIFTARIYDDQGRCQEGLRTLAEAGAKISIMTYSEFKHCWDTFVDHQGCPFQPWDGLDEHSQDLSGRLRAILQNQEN
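HeLa cells stably expressing Vif and C-terminally eYFP-tagged A3G, seeded overnight at 37 deg C, then exposed to compound by pintool overnight at 37 deg C. Rise in yellow fluorescence (Ex 488/Em 500-530, Acumen) marks blocked Vif-driven A3G degradation.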
FUS yeast rescue = qHTS for Suppressors of FUS Proteinopathy: Primary screen using FUS-linked yeast assay; AID 1347120, 2019; Potency, µM (doses to about 76.6 µM), usual class: activators; S. cerevisiae FUS-expressing, growth rescue, OD600, 24 h; 0.24% of 390,000 active;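 also: plate controls were DMSO vehicle for no effect and reference control for full effect; nearly all actives have a fitted effect of over 55% in size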
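Toxicity suppression screen in FUS-yeast. Cells induced with 2% galactose, starting OD 0.005, treated 24hr at 30C with compounds at multiple final concentrations; growth by OD600.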
* hit, by the source's call; i = inactive; ? = inconclusive; / = not tested or not shown; [ ] = dose if it differs, or a comment. Unless noted, calls follow the shape of the dose curve; as a rule, active = well fitted curve in the direction sought with a large enough effect; inconclusive = small, poorly fitted or top-dose-only effect, or another doubt; inactive = no such curve, though single readings can be large; an effect the other way counts as inactive or inconclusive. Potency is read from the fitted curve at half-maximal effect.

SMILES	Abeta yeast res	Glioma ERSR ind	PINK1 expr mod	Vif-A3F inh	Vif-APOBEC3G blk	FUS yeast rescue
CC(C)(C)n1ncc2c(=O)n(Cc3ccc(C#N)cc3F)cnc21	/	-4%	/	/	-2%	/
CC1CCCN(CCOCCOc2ccc(Cl)cc2Br)C1 (stereo not given)	i	3%	-4%[38.3 µM]	1%	4%	7.1µM*
COC(=O)C1CCCCN1Cc1ccc2c(c1)CN(C(=O)c1cc(C)nc3cc(F)ccc13)CCO2 (stereo not given)	/	-4%	-1%	/	/	/
CCC(=O)Nc1ccccc1-c1nc2ccccc2[nH]c1=O	i	-3%	1%	-24%	-4%	i
O=S(=O)(NCc1nc(N2CCCC2)c2cc(Cl)ccc2n1)c1ccccc1OC(F)(F)F	/	-3%	0%	/	/	/
O=C(Nc1ccccc1-c1nc2ccccc2[nH]1)c1ccc(S(=O)(=O)N2CCCCC2)cc1	i	-2%	-3%[38.3 µM]	-3%	2%	i
Cc1onc(-c2ccccc2)c1C(=O)Nc1nnc(C(C)C)s1	i	4%	-1%	-15%	-14%	i
COc1ccc(/C=C2\CC/C(=C\c3ccc(OC)cc3OC)C2=O)c(OC)c1	i	6%	10%	8.9µM*	-23%	i
CCOc1cccc2cc(C(=O)NCc3cccnc3)c(=O)oc12	i	-1%	11µM*	-6%	1%	i
CCN(CC)S(=O)(=O)c1cccc(NC(=O)C2SC(=Nc3ccc(C)cc3C)C(C(=O)NCC3CCCO3)=C2N)c1 (stereo not given)	i	-5%	25µM*	-7%	-1%	?
CCOC(=O)[C@@H]1[C@H]2COc3ccc(Br)cc3[C@H]2N2C(=O)N(c3ccc(C)cc3)C(=O)[C@]12C	i	-5%	0%	1%	-7%	22µM*
COc1ccccc1-n1cc(CN2CCOc3ccc(CN4C[C@@H](C)O[C@@H](C)C4)cc3C2)cn1	/	-4%	0%	/	/	/
CCOc1ccc(NC(=O)Cn2c(=O)n(Cc3ccc(C(=O)NCc4ccc(C)cc4)cc3)c(=O)c3ccccc32)cc1	i	-2%	2%	10µM*	-1%	i
COc1ccc(C(=O)/C=C/Nc2ccc([N+](=O)[O-])cc2C)c(OC)c1	i	1%	?	22µM*	-3%	i
COc1ccc2cc(CNC3CCS(=O)(=O)C3)c(-c3ccc(OC)c(OC)c3)nc2c1 (stereo not given)	/	-6%	1%	/	/	/
O=C(O)CCCCCN1C(=O)C(O)=C(C(=O)/C=C/c2ccccc2)C1c1ccc2c(c1)OCO2 (stereo not given)	i	-5%	1%	0%	1%	35µM*
COC(=O)[C@]12C[C@H](CC(=O)NCc3cccc4ccccc34)C(=O)N(Cc3ccc4c(c3)OCO4)C1=C[C@H](C(C)C)O[C@@H]2C1CC1	/	/	/	/	/	13µM*
Cc1nonc1NC(=O)CSc1nc2c(C)cccc2cc1C#N	i	4%	45µM*	7.9µM*	?	i
Cc1ccc2nc(NS(=O)(=O)c3ccc(Cl)cc3)c(Nc3ccc(C(=O)O)cc3)nc2c1	i	-2%	0%	4.5µM*	-3%	i
O=C(Nc1ccccc1)C1COc2ccccc2O1 (stereo not given)	i	0%	-1%	-7%	2%	i
CCN1CCN(C(=O)CN(c2cc(OC)ccc2OC)S(C)(=O)=O)CC1	i	-1%	0%	0%	-1%	i
CCOc1ccc(-n2c(SCC(=O)c3ccccc3Cl)nnc2-c2ccncc2)cc1	/	/	/	/	/	18µM*
COc1ccc(C2(C(=O)NCC3Cc4cccc(-c5cccnc5)c4O3)CCCC2)cc1 (stereo not given)	/	-6%	0%	/	/	/
